Results: the supplement of paper PMC10338343
± gives the standard deviation.

Tests used:
[1] = tested on: MILI (PIWIL2) piRISC loaded with L1MC piRNA (26 nt); assay: pre-steady-state target cleavage rate (min^-1); guide: L1MC piRNA 5'p-UAACUAAAUACUAUGCAAGCUGUAGG; higher = faster piRNA-guided slicing of the target;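 further: 1 nM active piRISC with 0.1 nM target library at 33 °C single turnover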
How it was run: (§1)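 In this Cleave-'n-Seq assay, uncleaved targets were sequenced and normalised to depth and to weakly complementary targets. They came from a transcribed, DNA-blocked target RNA library […] mixed with 1 nM active affinity-purified piRISC carrying one synthetic guide, with or without 500 nM GTSF1 partner protein, in HEPES–potassium acetate buffer at 33 °C for 0–8 or 0–960 min. After three trials were pooled and k3 was capped at 0.0001 min^-1, the pre-steady-state cleavage rate was obtained from a burst-and-steady-state fit.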

[2] = tested on: EfPiwi piRISC loaded with L1MC piRNA (26 nt); assay: pre-steady-state target cleavage rate (min^-1); auxiliary factor: 500 nM Ephydatia muelleri Gtsf1; guide: L1MC piRNA 5'p-UAACUAAAUACUAUGCAAGCUGUAGG; MIWI and MILI are mouse PIWI proteins and EfPiwi is from a freshwater sponge; tags in brackets are library labels; higher = faster piRNA-guided slicing of the target
How it was run: as §1

[3] = auxiliary factor: 500 nM mouse GTSF1
[4] = auxiliary factor: none (no GTSF1)

Row | Sequence | pre-steady-state target cleavage rate [1, 3] | pre-steady-state target cleavage rate [1, 4] | pre-steady-state target cleavage rate [2]
1 | UCCUCCUACAGUUGCAUAGUAUUUAGUUA | 0.255 ± 0.014 | 0.00612 ± 0.0019 | 0.0777 ± 0.021
2 | UCCUGCUUCACCUUGCAUAGUAUUUAGUUA | 0.228 ± 0.027 | 0.00696 ± 0.0025 | 0.0076 ± 0.0034
3 | UCCUGCUACAGCAUGCAUAGUAUUUAGUUA | 0.353 ± 0.022 | 0.00853 ± 0.003 | 0.0124 ± 0.0037
4 | UCCUGGUACAGCUUGCAUAGUAUUUAGUA | 0.226 ± 0.031 | 0.00521 ± 0.003 | 0.00657 ± 0.0033
5 | UCCUGGUACAGCAUGCAUACUAUUUAGUUA | 0.139 ± 0.031 | 0.00694 ± 0.003 | 0.00483 ± 0.0019
6 | UCCUCCUUCAGCUAGCAUAGUAUUUAGUUA | 0.228 ± 0.017 | 0.00519 ± 0.0022 | 0.0131 ± 0.0046
7 | UCCUCCUACAGCUUCGCAUAGUAUUUAGUUA | 0.282 ± 0.015 | 0.00644 ± 0.0025 | 0.121 ± 0.032
8 | UCCUCGUACAGCUAGCAUAGUAUUUAGUUA | 0.281 ± 0.012 | 0.00766 ± 0.0022 | 0.0402 ± 0.01
9 | UCCUGCUAGAGCUUGCAUAGUAUAUAGUUA | 0.176 ± 0.02 | 0.00268 ± 0.0026 | 0.00471 ± 0.0017
10 | UCCUCCUACAGGUUGCAUAGUAAUUAGUUA | 0.205 ± 0.018 | 0.00589 ± 0.0017 | 0.0115 ± 0.0031
11 | UCCUGCUACGGCUUGCAUAGUAUUUAGUUA | 0.276 ± 0.021 | 0.00977 ± 0.0025 | 0.00972 ± 0.0027
12 | UCCUGGAACAGCUUGCAUAGUAUAUUAGUUA | 0.247 ± 0.019 | 0.00778 ± 0.0024 | 0.0104 ± 0.0043
13 | UCCUGGAACAGCUUGCAUAGUAUUUGGUUA | 0.221 ± 0.026 | 0.00881 ± 0.0026 | 0.00496 ± 0.002
14 | UCCUGGAUCAGCUUGCAUAGUAUAUUAGUUA | 0.273 ± 0.015 | 0.00593 ± 0.0025 | 0.127 ± 0.043
15 | UCCUGGUACAGCUUGCAUAGUAUUUACGUUA | 0.227 ± 0.039 | 0.00544 ± 0.0036 | 0.00346 ± 0.0025
16 | UCCUGGAUGUCGAUGCAUAGUAUUUAAGUUA | 0.145 ± 0.019 | 0.00656 ± 0.0024 | 0.00522 ± 0.0045
17 | UCCUCCUACAGCUUGCAUAGUAUUUCAGUUA | 0.463 ± 0.073 | 0.0049 ± 0.0029 | 0.00437 ± 0.0022
18 | UCCUCCUACAGCUUGCAUUGUAUUUAGUAA | 0.182 ± 0.02 | 0.00398 ± 0.002 | 0.00648 ± 0.0029
19 | UCCUCCUAGUGCUUGCAUAGUAUUUAGUUA | 0.164 ± 0.018 | 0.00418 ± 0.0018 | 0.00928 ± 0.0031
20 | UCCUGCUAGACCUUGCAUAGUAUUUAGUUA | 0.171 ± 0.02 | 0.00811 ± 0.0031 | 0.00526 ± 0.0023
21 | UCCUGGAUGUGGCUUGCAUAGUAUUUAGUUA | 0.163 ± 0.017 | 0.0089 ± 0.0042 | 0.0125 ± 0.0049
22 | UCCUGGUAGAGCAUGCAUAGUAUUUAGUUA | 0.196 ± 0.018 | 0.0109 ± 0.0033 | 0.0134 ± 0.004
23 | UCCUCCUACAGCUACCAUAGUAUUUAGUUA | 0.2 ± 0.021 | 0.00448 ± 0.0023 | 0.00393 ± 0.0021
24 | UCCUGGAUCAGCAUGCAAAGUAUUUAGUUA | 0.098 ± 0.011 | 0.0074 ± 0.0018 | 0.0037 ± 0.0031
